From PubChem BioAssay
DRD3 agonist: agonists of human D3 dopamine receptor | P35462 | D3R DiscoveRx beta-arrestin cells, luminescence, 90 min | max activation, % | 410,000 tested, 0.58% active; in the data active = max activation above about 30%; also: 0% is about no effect
Target sequence (P35462 whole entry, looked up): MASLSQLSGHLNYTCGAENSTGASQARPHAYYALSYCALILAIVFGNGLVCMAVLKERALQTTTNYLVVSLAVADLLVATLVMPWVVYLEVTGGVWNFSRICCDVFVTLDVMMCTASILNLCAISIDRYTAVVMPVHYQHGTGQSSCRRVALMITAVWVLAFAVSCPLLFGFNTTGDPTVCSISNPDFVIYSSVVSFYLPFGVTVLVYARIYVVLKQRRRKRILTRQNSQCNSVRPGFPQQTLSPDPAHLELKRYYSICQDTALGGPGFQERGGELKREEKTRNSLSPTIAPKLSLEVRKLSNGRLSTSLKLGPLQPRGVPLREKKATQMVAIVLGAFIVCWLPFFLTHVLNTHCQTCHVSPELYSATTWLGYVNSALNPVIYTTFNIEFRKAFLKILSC
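Agonist mode: compounds and dopamine controls were applied to plated cells for 90 min at 37 degrees C after an overnight attachment at 1500 cells/well. Luminescent read-out followed 30 - 60 minutes at room temperature with DiscoveRx detection reagent.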
RGS4 inhibitor: blocks human RGS4-accelerated GTP hydrolysis; Transcreener GDP fluorescence polarization, RGS4-accelerated GTP hydrolysis; Potency, µM (top dose mostly 114 µM), for inactives: at the top dose activity change, negative = inhibition, hits mostly inhibitors; 390,000 tested, 0.039% active; active = well fitted inhibition curve with a large enough effect; inconclusive = small, poorly fitted or top-dose-only effect; inactive = no such curve, though single readings can be large or run the other way; also: potency is read from the fitted curve at half-maximal effect; % is scaled to controls: 0 for no effect and ±100 for the full control effect; nearly all actives have a fitted effect of over 75% in size
Target sequence (P49798 whole entry, looked up): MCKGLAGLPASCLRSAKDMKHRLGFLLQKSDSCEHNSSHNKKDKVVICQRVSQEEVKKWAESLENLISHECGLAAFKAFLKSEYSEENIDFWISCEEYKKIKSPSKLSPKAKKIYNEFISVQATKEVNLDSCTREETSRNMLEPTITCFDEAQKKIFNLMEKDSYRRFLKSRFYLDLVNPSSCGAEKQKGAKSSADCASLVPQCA
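MLSMR compounds (23 nl, pin-transferred) preincubated 10 min at room temperature with a 500nM (2x) first reagent, then RGS4 at 900nM (2x) plus Transcreener GDP mix added; fluorescence polarization (620/688 nm) read before and after 90 min at 30 °C.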
uPA generation: inhibitors of cell surface uPA generation; Potency, µM (titrated, usually from 38.3 µM), without a hit: at the highest dose activity change, negative = inhibition, actives largely listed as inhibitors; 330,000 tested, 0.31% active; cell surface uPA generation assay, qHTS; AID 540303; active = well fitted inhibition curve with a large enough effect; inconclusive = small, poorly fitted or top-dose-only effect; inactive = no such curve, though single readings can be large or run the other way; tested in mouse RAW 264.7 cells; also: potency is read from the fitted curve at half-maximal effect; % is scaled to controls: 0 for no effect and ±100 for the full control effect; nearly all actives have a fitted effect of over 55% in size
D3 antag: blocks the human D3 dopamine receptor | P35462 | D3R cells, DiscoveRx beta-arrestin luminescence, antagonist mode; stronger effect = lower value | max response, negative = inhibition, % | 360,000 tested, 2.5% active | AID 652054; in the data active = max response below about -50%; inconclusive = no clear call, values can overlap the other calls; also: % is scaled to controls: 0 for no effect and ±100 for the full control effect
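Cells plated overnight at 1500 cells/well, then exposed to library compounds with dopamine controls for 90 minutes at 37 degrees C. DiscoveRx reagent added for 30–60 minutes at room temperature; luminescence read, quantitative HTS format.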
* = called active by the depositor; ? = inconclusive; . = not tested or not shown; [ ] = remark or other dose. An excerpt weighted towards active compounds, which were near 3.1% of everything screened.

SMILES	DRD3 agonist	RGS4 inhibitor	uPA generation	D3 antag
O=C(CSc1nc2ccccc2s1)N/N=C/c1ccc(C(=O)O)cc1	0	-5%	5%	-7
Fc1ccc(CN2CCCN(C(=S)Nc3ccc(F)cc3)CC2)cc1	-14	-33%	-2%	-59*
NCCC[C@H](N)C(=O)O	1	.	.	.
O=C(NCCc1ccccc1)c1ccc(CS(=O)(=O)c2ccc(Br)cc2)o1	2	-7%	13%	2
OCCC1CN(Cc2cccc(-c3ccco3)c2)CCN1Cc1ccsc1 (configuration not stated)	-10	11%	10%	-77*
COc1cc(Cl)c(C)cc1NC(=O)CNC(C)c1ccccc1OC (configuration not stated)	-17	6%	.	-12
CCOC(=O)C1(Cc2ccccc2C(F)(F)F)CCN(CC2CC2)CC1	-22	5%	2%	7
CCOCCOC(=O)c1[nH]c2c(c1C)C(=O)CC(c1ccc(N(C)C)cc1)C2 (configuration not stated)	1	-20%	13µM*	-6
CCc1ccc2c(CN3CCN(S(=O)(=O)c4cccs4)CC3)cc(=O)oc2c1	-6	-14%	-13%	-75*
O=C(Nc1ccccc1C(=O)OCc1cc(=O)n2c3c(sc2n1)CCCC3)c1ccccc1	-7	9%	.	.
Cc1ccccc1OC1(C)CCN(Cc2ccc3ccccc3c2)C1 (configuration not stated)	-9	.	.	-11
COc1ccc(/C=N\NC(=O)C2COc3ccccc3O2)cc1O (configuration not stated)	-9	24%[11.4 µM]	-8%	-24
CNC[C@H](CC1CCCCC1)NC[C@H](CO)NCCc1cccc(C(F)(F)F)c1	-35	30%	7.9µM*	-84*
COc1cccc(CC2(CO)CCCN(C/C=C/c3ccccc3OC)C2)c1 (configuration not stated)	-5	-2%	0%	-82*
CCCN1C(=O)c2oc3cc(C)cc(C)c3c(=O)c2C1c1ccc(F)cc1 (configuration not stated)	11	3%	.	.
COCCCNCCCCOc1ccc(OCc2ccccc2)cc1	-2	8%	?	-11
COc1cc(C(=O)OCCCc2cc3ccccc3c(=O)o2)cc(OC)c1OC	18	10%	3%	4
O=[N+]([O-])c1cnc(Sc2ccncn2)c([N+](=O)[O-])c1	-10	.	.	0
CCOc1cc(CN2CCN(c3cccc(C(F)(F)F)c3)CC2)ccc1O	-15	-10%	.	-86*
CCC(C)(C)C1CCC(=NNC(=S)Nc2ccccc2)CC1 (configuration not stated)	-13	-7%	0%	?
C(=C\c1ccccc1)/CN1CCN(C(c2ccnc3ccccc23)c2nnnn2C2CCCCC2)CC1 (configuration not stated)	-16	.	.	?
CCCCNC(=O)c1cnc2c(-c3ccc(OCC)c(OCC)c3)c(C)nn2c1-c1ccccc1	-11	8%	.	.
CSc1ccccc1C(=O)Nc1ccc2c(c1)OCCO2	-10	-17%	-2%	28
CC1CCCN(c2nc(-c3cccnc3)nc3scc(-c4ccccc4)c23)C1 (configuration not stated)	34*	-4%	1%	17
COc1ccc(N2CCN(S(=O)(=O)CCNC(=O)c3ccc(C(F)(F)F)cc3)CC2)cc1	2	15%	.	.
SMILES	DRD3 agonist	RGS4 inhibitor	uPA generation	D3 antag
CCC(Oc1ccccc1F)C(=O)Nc1cc(-c2ccccc2)no1 (configuration not stated)	-9	-12%	.	.
CCOCC(O)COc1ccc(NC(=O)CC[S+](C)C)cc1 (configuration not stated)	-15	.	.	.
CC1(C)c2ccccc2N2CC(=O)N[C@@]21/C=C/C=C/c1ccccc1	3	-12%	0%	-4
CC(C)C[C@H]1COc2cc(Br)ccc2S(=O)(=O)N1	3	.	.	-28
COc1ccc(NC(=O)C2CCCN(S(=O)(=O)c3ccc(Br)s3)C2)cc1 (configuration not stated)	5	0%	.	.
CCOc1ccc(N(CC(=O)Nc2ccccc2CC)S(=O)(=O)c2c(C)noc2C)cc1	-21	2%	.	.
CCOC(=O)C1CCCN(CC(=O)Nc2c(C(=O)OC)[nH]c3ccccc23)C1 (configuration not stated)	-7	19%	1%	-14
O=[N+]([O-])c1ccc(O)c(C=NN2CCCCC2)c1	-22	.	.	-76*
Clc1ccc(-c2cn3c(n2)-c2ccccc2C3)cc1Cl	1	-4%	10µM*	11
Cc1c(O)ccoc1=O	17	1%	3%	1
CCOC(=O)c1ccc(CC(=O)c2ccc(O)cc2O)o1	32*	-31%	6%	29
COc1cccc(C(=O)CSc2nnnn2C)c1	0	?	-2%	-64*
CC(=O)c1cccc(Nc2cc(C)nc3nc(-c4ccccc4C)nn23)c1	7	-31%	.	.
Cc1nn(-c2ccccc2)c2sc(C(=O)NCCN3CCOCC3)cc12	3	30%	0%	-71*
Nc1ccc(S(=O)(=O)NN=CC=Cc2ccccc2[N+](=O)[O-])cc1	-17	-10%	-5%	-65*
Cc1ccc(NC(=O)CCN2CCN(C/C=C/c3ccccc3)CC2)cc1	-7	-12%	-1%	-53*
O=C(NN=Cc1c(O)ccc2ccccc12)c1ccc2c(c1)OCO2	-11	17%	8.9µM*	-25
O=C(CCCN1CCN2CCCC2C1)c1ccc(F)cc1 (configuration not stated)	-19	.	.	.
O=C(CCN1CCN(c2ccccc2)CC1)Nc1nccs1	12	-22%	6%	-64*
COc1ccccc1-c1noc(CCC(=O)Nc2cc(C(F)(F)F)ccc2Cl)n1	30*	-1%	.	-10
O=C1C=CC(=O)N1	-85	?	?	-83*
CCCOc1ccc(CSc2nc3ccccc3[nH]2)cc1	11	-28%	?	-65*
COc1ccc(-c2cc(C(=O)Nc3cccc(O)c3)no2)cc1	-5	4%	5µM*	-16
COCCOCC(O)CN1CCN(c2ccccc2)CC1 (configuration not stated)	11	-25%	5%	-78*
COc1ccc(-n2nnnc2C(CCc2ccccc2)N2CCN(C/C=C/c3ccccc3)CC2)cc1 (configuration not stated)	-18	.	.	-76*
Cc1ccc(Cl)cc1N1CCN(C(=O)CSc2nnc3n2C(C)(C)Cc2ccccc2-3)CC1	45*	7%	-10%	?
Cc1cccc(-n2c(C)cc(C(=O)C(=O)Nc3ccccc3F)c2C)c1C	-6	-2%	.	.
O=C1Cc2ccccc2Sc2ccccc21	-6	?	-2%	-25
CCC(C)(C)n1nnnc1CN1CCC(NC(=O)c2ccc(Br)cc2)CC1	8	-6%	1%	0
CCOc1ccc(C(=O)Nc2ccccc2C(=O)OCc2cc(=O)n3nc(C4CC4)sc3n2)cc1	9	1%	.	.
